SW480 rerep: induces DNA re-replication in SW480 colon adenocarcinoma cells; Potency, µM (highest dose often 46.1 µM), inactives show top-dose re-replication activation, actives largely listed as activators; hit rate 1.8% among 340,000; AID 624297; SW480 DNA re-replication, Hoechst DNA content imaging, 48 h; note: % of control where 0% means no effect; nearly all actives have a fitted effect of over 55% in size
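Image-based read-out: total Hoechst fluorescence of nuclei (405 nm excitation, 500-530 nm emission), with hits raising the fraction of high-intensity nuclei. SW480 colon cells incubated 48 hr with compounds at 37 C.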
ELG1 repair inh: inhibitors of ELG1-dependent DNA repair in HEK293T cells | HEK293T ELG1-luciferase reporter, luminescence, 16 h; DNA damage induced by 5-fluorouridine | Potency, µM (top dose mostly 46.1 µM), for the others: at the top dose activity change, negative = inhibition, hits mostly inhibitors | hit rate 2.3% among 330,000; note: % is set by controls: 0 for no effect and ±100 for the full control effect; nearly all actives have a fitted effect of over 55% in size
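Cells (2,000 per well) received 5-fluorouridine plus test compound or DMSO and were incubated 16 hr at 37 °C, 5% CO2. Luciferase activity was read by luminescence 30 min after ONE-Glo addition; signal suppression marked inhibition of damage-induced ELG1 function.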
MCF10A rereplic: induces DNA re-replication in MCF 10a normal breast cells; hit rate 2.9% among 350,000; AID 624296; Potency, µM (top dose mostly 46.1 µM), for inactives: at the top dose activity, positive = re-replication, most hits filed as activators; MCF 10A DNA re-replication, Hoechst nuclear intensity, 48 h; note: % of control where 0% means no effect; nearly all actives have a fitted effect of over 50% in size
KB-3-1 tox: KB-3-1 parental cell cytotoxicity | KB-3-1 viability, CellTiter-Glo ATP luminescence, 72 h | Potency, µM (series often up to 46.1 µM), usual class: cytotoxic | hit rate 1.4% among 400,000 | AID 1347075; note: % is set by controls: 0 for no effect and ±100 for the full control effect; nearly all actives have a fitted effect of over 60% in size
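Luminescent ATP read-out (CellTiter-Glo) measures survival of drug-naive KB-3-1 cells after 72 h compound exposure at 37 °C. Titration series was screened from lowest to highest concentration, with DMSO vehicle plates as background controls.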
KB-V1 MDR tox: kills drug-selected multidrug resistant KB-V1 cells; hit rate 3.4% among 400,000; Potency, µM (top dose mostly 46.1 µM), usual class: cytotoxic; KB-V1 MDR cells viability, CellTiter-Glo, 72 h; note: % is set by controls: 0 for no effect and ±100 for the full control effect; nearly all actives have a fitted effect of over 60% in size
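Drug-selected KB-V1 cells, grown in DMEM lacking phenol red with 10% FBS, receive compound titrations; after three days at 37 degrees C, surviving cell ATP is quantified by CellTiter-Glo luminescence and responses normalized and curve-fitted.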
The depositor's hits bear a star; i = inactive; ? = inconclusive; nt = no result shown; [ ] = dose if it differs, or a comment. The list is not random: actives were taken first. Their share in the collection is about 8.1%. Calls come from the whole dose curve; as a rule, active = well fitted curve in the direction sought with a large enough effect; inconclusive = small, poorly fitted or top-dose-only effect, or another doubt; inactive = no such curve, though single readings can be large; an effect the other way counts as inactive or inconclusive. Potency is the fitted concentration of half-maximal effect.

SMILES	SW480 rerep	ELG1 repair inh	MCF10A rereplic	KB-3-1 tox	KB-V1 MDR tox
O=C(c1ccc2c(c1)OCCO2)N1CCN(c2ccc(C(F)(F)F)cn2)CC1	nt	nt	nt	i	i
CC(=O)NCCNc1nc2c(S(=O)(=O)c3ccc(C)c(C)c3)nnn2c2ccc(Cl)cc12	nt	nt	nt	i	?
COc1ccc(Oc2coc3cc(OC(=O)/C=C/c4ccc(F)cc4)ccc3c2=O)cc1	1%	?	-1%	i	i
c1ccc(-c2nc3ccccc3[nH]2)nc1	21%	?	-23%	i	i
COc1cc(C(=O)N=c2sc3ccccc3n2C)cc(OC)c1OC	-30%	?	-1%	i	4.6µM*
c1cc(-c2nnc3n2CCCCC3)ccn1	-1%	5%	0%	i	i
Cc1ccc(N(CC(=O)NCc2ccc(Cl)cc2)S(C)(=O)=O)cc1	-5%	1%	-6%	i	i
Oc1ccccc1-c1cc(-c2ccccc2Cl)[nH]n1	-2%	nt	?	i	21µM*
Cc1nn(-c2ccccc2)c(N2CCCC2)c1/C=N/NC(=O)c1cc2ccccc2cc1O	?	?	?	?	i
CCCC(=O)NC(c1cccc([N+](=O)[O-])c1)c1ccc2cccnc2c1O (centres undefined)	nt	nt	nt	9.2µM*	?
Cc1[nH]nc(-c2ccc(O)c(C)c2O)c1-c1cnn(-c2ccccc2)c1	0%	?	77%	i	16µM*
COc1ccccc1-n1cnnc1SCC(=O)c1cc(C)n(Cc2cccs2)c1C	-5%	10%	9%	i	16µM*
O=C(/C=C/c1c[nH]c2ccccc12)c1cccc2ccccc12	16µM*	1%	21µM*	?	?
Fc1ccccc1-c1n[nH]c(=S)n1/N=C/c1c[nH]c2ccccc12	-10%	-4%	1%	i	i
CCNC(=S)N1CCN(CCN2C(=O)c3cccc4cccc(c34)C2=O)CC1	6%	0%	0%	i	i
Cc1ccc(C)c(-n2nnnc2Sc2nnnn2-c2ccccc2)c1	9.2µM*	21µM*	5.8µM*	?	i
C=CCN1c2ccccc2[C@]23C[C@@H](C(=O)OC)N(C(=O)c4ccc(Br)cc4)C2=NC(C(=O)OC)=C(C(=O)OC)[C@H]13	24%	?	-1%	?	i
Cc1ccc(NC(=O)NC2(C(=O)NCc3ccccc3)CCCCC2)cc1	-7%	5%	7%	i	i
CNC(=S)NNC(=O)Cc1ccccc1	2%	1%	6%	i	i
COc1cccc(CNCCSc2nnnn2C)c1OCc1ccc(F)cc1	nt	nt	nt	i	i
COc1ccc(/C=C2\CCCC3C2=NC(=S)NC3c2ccc(OC)cc2)cc1 (centres undefined)	18µM*	?	7.3µM*	i	i
Cc1nc(SCC(=O)Nc2ccccn2)n[nH]1	-21%[1.84 µM]	3%	-3%	i	i
CC1(C(=O)Nc2cccc(-n3cnnn3)c2)Cc2ccccc2C(=O)O1 (centres undefined)	12%	?	-1%	i	12µM*
O=S1(=O)NC(c2ccccc2)CC(CC2CCCCC2)O1 (centres undefined)	-13%	-6%	16%	i	i
c1cnc2c(OCc3cn4cccnc4n3)cccc2c1	-2%	?	12µM*	i	i
COc1ccc(-c2nc(CCNC(=O)c3cccs3)cs2)cc1	2%	21µM*	1%	i	i
NC(=O)C1(N2CCCCC2)CCN(Cc2ccccc2Cl)CC1	12µM*	-6%	16µM*	i	?
COC(=O)c1ccc(CSc2cc(C)c3cccc(C)c3n2)o1	1%	-4%	10%	i	?

High-throughput results deposited in PubChem BioAssay by National Center for Advancing Translational Sciences (NCATS).
